Sfp inh: Sfp phosphopantetheinyl transferase inhibition; Q9F4F7; Potency, µM, inactives show largest response in the series, negative = inhibition, actives largely listed as inhibitors; Biochemical Sfp PPTase activity, qHTS; AID 1490; 3.5% of 310,000 active;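 also: the enzyme is Sfp with the accession as filed and its product quenches rhodamine fluorescence; 0% = enzyme reaction without inhibitor and -100% = no enzyme wells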
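Sfp 15 nM + cpd, 15 min RT; start w/ rhodamine-CoA 5 uM, BHQ-2-YbbR 12.5 uM (final); 50 mM Hepes pH 7.6, 10 mM MgCl2, 0.01% NP-40, 0.01% BSA; read 525/598 nm at 0 and 30 min.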
BAZ2B inh: blocks human BAZ2B; Q9UIF8; AlphaScreen BAZ2B-H3K14Ac peptide displacement; Potency, µM (highest dose often 114 µM), for inactives: at the highest dose activity change, negative = inhibition, hits mostly inhibitors; 4.4% of 360,000 active; AID 504333; also: % is scaled to controls: 0 for no effect and ±100 for the full control effect; nearly all actives have a fitted effect of over 60% in size
Target sequence (Q9UIF8 whole entry, looked up): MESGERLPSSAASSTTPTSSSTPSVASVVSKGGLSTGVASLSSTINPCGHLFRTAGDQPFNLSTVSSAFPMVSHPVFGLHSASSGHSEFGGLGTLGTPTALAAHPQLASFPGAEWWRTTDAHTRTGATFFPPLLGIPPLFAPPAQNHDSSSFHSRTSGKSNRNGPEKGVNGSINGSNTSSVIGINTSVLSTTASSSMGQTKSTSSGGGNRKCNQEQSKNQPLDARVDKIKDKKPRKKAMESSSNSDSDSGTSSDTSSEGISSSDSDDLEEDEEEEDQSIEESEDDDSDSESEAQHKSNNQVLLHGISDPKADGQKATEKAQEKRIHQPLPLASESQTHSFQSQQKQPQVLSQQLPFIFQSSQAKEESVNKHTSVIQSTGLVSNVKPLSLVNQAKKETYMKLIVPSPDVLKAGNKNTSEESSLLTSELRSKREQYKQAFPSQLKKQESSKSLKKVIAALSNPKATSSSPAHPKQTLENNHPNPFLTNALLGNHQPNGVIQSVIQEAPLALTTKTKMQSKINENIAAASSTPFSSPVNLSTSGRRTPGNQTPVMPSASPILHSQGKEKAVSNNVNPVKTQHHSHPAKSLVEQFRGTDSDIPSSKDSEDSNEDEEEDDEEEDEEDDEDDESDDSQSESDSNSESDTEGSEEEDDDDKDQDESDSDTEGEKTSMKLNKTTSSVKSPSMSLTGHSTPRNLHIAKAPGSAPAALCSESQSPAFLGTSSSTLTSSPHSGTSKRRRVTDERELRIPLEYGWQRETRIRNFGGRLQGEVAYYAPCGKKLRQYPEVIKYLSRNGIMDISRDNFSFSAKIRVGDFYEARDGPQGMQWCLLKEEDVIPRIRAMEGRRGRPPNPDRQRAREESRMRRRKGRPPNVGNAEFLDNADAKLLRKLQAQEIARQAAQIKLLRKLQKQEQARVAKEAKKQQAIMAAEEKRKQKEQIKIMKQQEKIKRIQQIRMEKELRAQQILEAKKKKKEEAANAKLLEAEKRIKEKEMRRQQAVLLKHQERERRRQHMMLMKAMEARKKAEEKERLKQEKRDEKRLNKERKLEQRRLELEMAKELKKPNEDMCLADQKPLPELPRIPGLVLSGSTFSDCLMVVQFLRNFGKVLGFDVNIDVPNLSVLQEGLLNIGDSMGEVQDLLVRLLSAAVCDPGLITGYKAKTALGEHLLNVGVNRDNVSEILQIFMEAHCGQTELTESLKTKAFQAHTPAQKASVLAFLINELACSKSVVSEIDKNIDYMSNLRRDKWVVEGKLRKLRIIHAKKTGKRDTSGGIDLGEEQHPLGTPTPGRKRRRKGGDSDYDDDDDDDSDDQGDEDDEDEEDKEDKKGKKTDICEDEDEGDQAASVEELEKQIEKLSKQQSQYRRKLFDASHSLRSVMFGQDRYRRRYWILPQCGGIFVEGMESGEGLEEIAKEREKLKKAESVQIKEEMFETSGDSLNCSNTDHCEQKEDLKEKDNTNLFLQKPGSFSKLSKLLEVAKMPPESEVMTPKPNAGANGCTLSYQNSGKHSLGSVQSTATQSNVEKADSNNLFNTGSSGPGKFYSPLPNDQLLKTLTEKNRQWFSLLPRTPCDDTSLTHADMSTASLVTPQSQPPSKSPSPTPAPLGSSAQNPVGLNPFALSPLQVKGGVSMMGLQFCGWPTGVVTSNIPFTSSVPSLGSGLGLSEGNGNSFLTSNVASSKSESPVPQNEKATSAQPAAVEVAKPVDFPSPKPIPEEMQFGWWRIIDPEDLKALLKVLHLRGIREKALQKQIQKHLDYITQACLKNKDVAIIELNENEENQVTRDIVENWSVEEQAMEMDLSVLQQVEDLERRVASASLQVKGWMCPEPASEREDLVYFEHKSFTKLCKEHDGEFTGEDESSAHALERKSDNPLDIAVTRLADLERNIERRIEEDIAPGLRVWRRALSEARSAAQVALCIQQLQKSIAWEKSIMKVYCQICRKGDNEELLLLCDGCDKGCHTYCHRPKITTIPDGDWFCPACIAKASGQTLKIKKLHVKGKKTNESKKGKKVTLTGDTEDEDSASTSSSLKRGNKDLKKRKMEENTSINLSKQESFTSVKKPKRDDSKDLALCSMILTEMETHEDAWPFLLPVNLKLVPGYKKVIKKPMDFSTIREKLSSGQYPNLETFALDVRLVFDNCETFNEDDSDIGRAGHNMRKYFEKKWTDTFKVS
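Multi-concentration screen (max 110 uM) measuring displacement of acetylated histone H3 peptide from BAZ2B by AlphaScreen, using 50 nM protein, 50 nM peptide and 10 ug/mL streptavidin donor plus Ni-chelate acceptor beads.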
L3MBTL1 block: inhibitors of human L3MBTL1; AlphaScreen L3MBTL1–H3K9me1 peptide binding; Potency, µM (doses to about 57.1 µM), for the others: at the top dose activity, negative = inhibition, hits mostly inhibitors; AID 485360; 0.66% of 230,000 active; also: % is scaled to controls: 0 for no effect and ±100 for the full control effect; nearly all actives have a fitted effect of over 60% in size
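L3MBTL1 50 nM + b-AHA-H3(1-15)K9me1 75 nM, 30 min RT; compound added, 30 min RT; streptavidin donor/Ni-chelate acceptor beads 10 ug/mL each final, 30 min RT dark; AlphaScreen read.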
JMJD2A Tudor inh: JMJD2A Tudor domain (human) inhibition; O75164; AlphaScreen JMJD2A-Tudor / H3K4me3 peptide binding; Potency, µM (highest dose often 114 µM), without a hit: at the highest dose activity change, negative = inhibition, hits mostly inhibitors; 4.4% of 390,000 active; AID 504339; also: % is scaled to controls: 0 for no effect and ±100 for the full control effect; nearly all actives have a fitted effect of over 50% in size
G9a block: inhibitors of human histone lysine methyltransferase G9a. Potency, µM (series often up to 102 µM), without a hit: at the highest dose activity, negative = inhibition, hits mostly inhibitors. AID 504332. G9a H3K9 monomethylation, AlphaScreen, 2 h. 8.8% of 350,000 active; also: % is scaled to controls: 0 for no effect and ±100 for the full control effect; nearly all actives have a fitted effect of over 75% in size
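G9a (20 nM) preincubated 15 min RT with compounds, then 500 nM biotinylated H3K9 peptide and 20 uM SAM added; 2 h RT reaction. Monomethyl-H3K9 product detected by AlphaScreen with anti-H3K9me1 antibody, streptavidin donor and anti-rabbit IgG acceptor beads.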
HP1b binding inh: inhibitors of HP1-beta chromodomain binding to methylated histone tails; 0.56% of 390,000 active; AID 540317; AlphaScreen HP1-beta / biotin-H3K9me3 peptide binding; Potency, µM (series often up to 114 µM), inactives show top-dose activity change, negative = inhibition, actives largely listed as inhibitors; also: nearly all actives have a fitted effect of over 70% in size
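Compound inhibition of the preformed complex between 50 nM HP1-beta and 50 nM biotinylated H3K9me3 peptide was read by AlphaScreen. Buffer was PBS pH 7.4 with 0.01% Tween-20. Incubations ran 30 min at room temperature, with 10 ug/mL donor/acceptor beads.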
The depositor's hits bear a star; ? = inconclusive; . = no result shown; ! = not active in a repeat; [ ] = dose if it differs, or a comment. Compounds with a hit are over-represented: about 12% of the library has one in this group of screens. Calls follow the shape of the dose curve; as a rule, active = well fitted curve in the direction sought with a large enough effect; inconclusive = small, poorly fitted or top-dose-only effect, or another doubt; inactive = no such curve, though single readings can be large; an effect the other way counts as inactive or inconclusive. Potency is read from the fitted curve at half-maximal effect.

SMILES | Sfp inh | BAZ2B inh | L3MBTL1 block | JMJD2A Tudor inh | G9a block | HP1b binding inh
O=C(NCc1ccccn1)C1(C(F)(F)F)C/C(=C\Cc2ccccc2)CCCO1 (stereo not drawn) | 56.2µM* | . | . | 31.6µM* | . | -11.7%
COc1ccc(SCCN2CCN(CCc3ccccc3)CCC2=O)cc1 | -12.1% | . | . | 255.2% | . | 389.6%
Cc1ccccc1S(=O)(=O)NC1OC(=O)C(Cl)=C1Cl (stereo not drawn) | -28.0% | ? | -2.7% | ? | -12.7%[59 µM] | 23.0%
O=C(NCCc1csc(-c2cccnc2)n1)c1cccc(C(F)(F)F)c1 | . | -6.6% | . | 1.0% | 3.4%[59 µM] | 4.6%[57 µM]
CCc1ccc(C(=O)COC(=O)CNC(=O)c2ccc(Br)o2)cc1 | 1.7% | -2.7% | . | -3.6% | 15.7% | 43.6%
CCOc1cccc(C2C(C(=O)c3ccc(C)o3)=C(O)C(=O)N2Cc2ccncc2)c1 (stereo not drawn) | ? | ? | -2.4% | ? | -1.9%[12.7 µM] | 25.7%
COc1ccc(N2CCN(C(=S)NC(=O)c3cccs3)CC2)c([N+](=O)[O-])c1 | 8.2% | ? | -11.2% | 50.1µM* | 31.6µM* | ?
COc1ccccc1-n1c(CNC(=O)c2ccc(S(=O)(=O)N3CCCCC3)cc2)n[nH]c1=S | 2.5% | -15.7% | . | 8.91µM* | 22.4µM* | 19.5%
CC(=O)NCCOc1cccc2ccccc12 | -6.3% | 9.5% | -7.1% | -7.9% | -41.2%[12.7 µM] | 15.4%
O=C(CSc1nc2c([nH]c3ccccc32)c(=O)n1-c1ccc(F)cc1)N1CCCCCC1 | . | -1.1% | . | -11.9% | 8.5%[59 µM] | 4.9%[57 µM]
Cc1ccc(NS(=O)(=O)c2ccc(Cl)cc2)cc1C | . | . | . | -4.1% | . | .
COc1ccc(C(=S)N2CCOCC2)cc1OS(=O)(=O)c1ccc(Br)cc1 | -4.7% | -38.9% | . | -27.4% | 44.7µM* | -11.3%
CCOC(=O)c1c(CCl)nc2ccccc2c1-c1ccccc1 | -14.6% | -14.6% | . | 18.3% | ? | 92.6%
CC(=O)c1ccc(NC(=O)CN2C(=O)c3cccnc3Sc3ccccc32)cc1 | . | 27.7% | . | -13.8% | 8.4%[59 µM] | 55.3%
Nc1c(C(=O)N/N=C/c2cccnc2)oc2nc(-c3ccccc3)cc(-c3ccco3)c12 | -23.8% | -25.5% | 0.0% | -21.0% | ? | 29.6%
O=S(=O)(c1cc(O)ccc1O)c1cccc2c(S(=O)(=O)c3cc(O)ccc3O)cccc12 | . | 11.2µM* | 3.16µM* | 17.8µM* | 19.6%[2.33 µM] | 15.8µM*
Cc1ccccc1OCC(O)Cn1c(SC(C)C)nc2c1c(=O)[nH]c(=O)n2C (stereo not drawn) | 56.2µM* | -27.1% | -2.1% | ? | 3.55µM* | -11.7%
O=S(=O)(NCc1ccc2c(c1)OCO2)c1cccc(S(=O)(=O)N2CCOCC2)c1 | 4.9% | -4.7% | -9.0% | -19.8% | 39.8µM* | 21.2%
CC1(C)CC(=O)C(C(C2=C(O)CC(C)(C)CC2=O)c2cccs2)C(=O)C1 (stereo not drawn) | 22.4µM* | 3.4% | 3.8% | -18.8% | 44.7µM* | 20.6%
COC(=O)CNC(=O)Nc1cc(C(=O)NCc2ccc(C)cc2)ccc1N1CCCC1 | . | -9.6% | . | -10.3% | 8.6%[59 µM] | 26.3%
Cc1ccccc1CNC(=O)C(C)N(c1ccccc1)S(C)(=O)=O (stereo not drawn) | . | 0.8% | . | 5.2% | 0.4%[59 µM] | 36.3%
COc1ccc(CNC(=O)Cc2c(C)c3cc4c(C)coc4cc3oc2=O)cc1OC | . | -10.2% | . | -29.2% | 4.8%[59 µM] | 16.6%
Cc1ccc(C)c(NC(=O)C(NS(=O)(=O)c2ccc3c(c2)CCC(=O)N3)c2ccccc2)c1 (stereo not drawn) | . | 13.9% | . | -7.4% | -13.0%[59 µM] | 87.9%
COC(=O)C#CC(=O)OC | 15.3% | . | . | . | . | .
COCC(=O)N1CCC2(CC1)CN(Cc1ccccc1OC)C2 | 12.9% | . | . | . | -14.9%[12.7 µM] | .
SMILES | Sfp inh | BAZ2B inh | L3MBTL1 block | JMJD2A Tudor inh | G9a block | HP1b binding inh
CCN(C(=O)Cn1nnc2sc(-c3ccccc3)cc2c1=O)c1cccc(C)c1 | . | -37.5% | . | ? | 4.47µM* | -18.3%
CCCCC(c1nnnn1CCOC)N1CCN(Cc2ccccc2)CC1 (stereo not drawn) | 5.1% | -31.5% | ? | -31.0% | ? | 74.3%
CC(C(=O)NCc1ccc(Cl)cc1)n1ccc2cc(S(=O)(=O)N3CCCCCC3)ccc21 (stereo not drawn) | . | 6.0% | . | -1.0% | -2.8%[59 µM] | 62.0%
C=CCSC1=C(C#N)C(c2ccccc2OCC)CC(=O)N1 (stereo not drawn) | 70.8µM* | 1.5% | -3.7% | -19.0% | ? | -7.3%
Clc1ccc(C2=Nn3c(Cn4nnc5ccccc54)nnc3SC2)cc1 | 31.6µM* | ? | 0.9% | 79.4µM* | . | ?
O=C(NC(=S)Nc1cccc2ncccc12)c1ccccc1 | 20µM* | -24.0% | 7.1% | -21.8% | ? | 3.8%
CC(=O)c1sc(NC(C)c2ccccc2)nc1C (stereo not drawn) | -6.5% | -20.2% | . | -4.8% | 9.2% | 14.6%
COc1ccc(CNC(=O)CN2C(=O)CSc3ccc(S(=O)(=O)N(C)C)cc32)cc1 | . | 12.8% | . | -9.7% | 1.7%[59 µM] | 50.2%
Cc1ccc2cc3cc(C(=O)NCCCN4CCCCCC4)oc3nc2c1 | -7.9% | -5.7% | 9.1% | -13.3% | 44.7µM* | 11.2%
CCOc1cc(C(=O)NC(=S)Nn2cnnc2)cc(OCC)c1OCC | -59.8% | -30.4% | . | ? | 25.1µM* | -7.4%
CCc1cccc(NC(=O)Cn2c(=O)n3nc(-c4cccc(F)c4)nc3c3ccccc32)c1 | . | -2.1% | . | -13.6% | -2.2%[59 µM] | -0.6%
Cc1ccc(-c2csc(NC(=O)Cc3ccc(F)cc3)n2)o1 | 12.6µM* | -32.8% | . | -32.3% | 10µM* | ?
CCOC(=O)c1c(NC(=O)CSc2nnnn2-c2ccccc2OCC)sc2c1CC(C)(C)NC2(C)C | . | -36.7% | -8.9% | -32.4% | 50.1µM* | -4.2%
O=C(Nc1ccc(N2CCC(c3ccccc3)C2)c(C(=O)O)c1)c1ccc(Cl)cc1 (stereo not drawn) | . | -34.2% | . | ? | 10µM* | 16.1%
S=c1[nH]ncn1/N=C/c1ccccc1 | ? | -8.2% | -1.8% | 6.31µM* | 26.0%[2.33 µM] | 42.2%
CC(C)(C)C1CCC(C(=O)OCC(=O)Nc2ccc3[nH]c(=O)[nH]c3c2)CC1 (stereo not drawn) | 20.6% | -1.7% | -2.4% | -2.8% | 44.7µM* | 15.6%
COc1cc(OC)cc(C(=O)NC(=S)Nc2cccnc2)c1 | 3.0% | -15.1% | -11.0% | -7.5%[11.4 µM] | ? | 15.5%
Cc1nc2ccccc2c(=O)n1/N=C/c1ccccc1O | -5.8% | -6.7% | 3.5% | -12.0% | . | 36.4%
CN(C(=O)c1ccno1)c1nnc(-c2cnccn2)s1 | 50.1µM* | 1.4% | 8.3% | -31.0% | -46.8% | 45.7%
Cc1c2oc3c(C)ccc(C(=O)N[C@@H]4C(=O)N[C@H](C(C)C)C(=O)N5CCC[C@H]5C(=O)N(C)CC(=O)N(C)[C@@H](C(C)C)C(=O)O[C@@H]4C)c3nc-2c(C(=O)N[C@@H]2C(=O)N[C@H](C(C)C)C(=O)N3CCC[C@H]3C(=O)N(C)CC(=O)N(C)[C@@H](C(C)C)C(=O)O[C@@H]2C)c(N)c1=O | -5.3% | . | . | . | 11.2µM* | .

High-throughput results as filed in PubChem.
